According to PubChem BioAssay:
Active and inactive are the calls of the source.

Experiments:
[1] = optical density shifts of acrAB sulA E. coli – strain DRC41, OD650, 48 h, E. coli filamentation inducer project, primary screen (AID 1152); settings: higher = more signal, called active from +8 up or from −8 down;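 note: E. coli MC1000 strain DRC41 lacking acrAB efflux pump and sulA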
[2] = probe aLefty1 binding on compound microarray – biochemical, small-molecule microarray, 635/667 nm fluorescence, primary screen (AID 1153); settings: higher = more signal;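 note: score merges spot fluorescence with signal-to-noise ratio from the scanned slide images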
[3] = plasmodial surface anion channel blockers, osmotic lysis – cell-based, P. falciparum Indochina, OD700, 1 h, primary screen (AID 1154); settings: P. falciparum Indochina infected RBC osmotic lysis, higher = more signal, called active from +8 up or from −8 down
[4] = plasmodial surface anion channel blockers, osmotic lysis – cell-based, P. falciparum Indochina, OD700, 2 h, primary screen (AID 1155);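 note: lysis reports solute entry through the parasite surface anion channel PSAC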; settings: P. falciparum Indochina infected erythrocytes, higher = more signal, called active from +8 up or from −8 down
[5] = changes in parasitized red cell lysis, either direction – P. falciparum Indochina, OD700, 3 h, PSAC antagonist project, primary screen (AID 1156); settings: P. falciparum-infected erythrocytes, osmotic lysis, higher = more signal, called active from +8 up or from −8 down
[6] = plasmodial surface anion channel blockers, osmotic lysis – cell-based, P. falciparum Indochina, OD700, 18 h, primary screen (AID 1157); settings: P. falciparum Indochina infected erythrocytes, osmotic lysis OD700, 18 h; higher = more signal, called active from +8 up or from −8 down
[7] = S6 kinase pathway phospho-S6 level changes – cell-based, A549, cytoblot, luminescence, serum-stimulated, primary screen (AID 1158); settings: 5 h, higher = more signal;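 note: serum-stimulated A549 lung adenocarcinoma cells; signal is phosphorylated S6 detected by cytoblot immunostaining with HRP secondary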
[8] = target: NADPH oxidase 2 (Homo sapiens) (UniProt P04839); experiment: compounds shifting NOX2 Amplex Red fluorescence – cell-based, HEK293-NOX2, PMA-stimulated, NOX inhibitor project, primary screen (AID 1159); settings: 45 min, higher = more signal, called active from +8 up or from −8 down; note: test concentration not given here
NADPH oxidase 2 (Homo sapiens), sequence (P04839 whole entry, looked up): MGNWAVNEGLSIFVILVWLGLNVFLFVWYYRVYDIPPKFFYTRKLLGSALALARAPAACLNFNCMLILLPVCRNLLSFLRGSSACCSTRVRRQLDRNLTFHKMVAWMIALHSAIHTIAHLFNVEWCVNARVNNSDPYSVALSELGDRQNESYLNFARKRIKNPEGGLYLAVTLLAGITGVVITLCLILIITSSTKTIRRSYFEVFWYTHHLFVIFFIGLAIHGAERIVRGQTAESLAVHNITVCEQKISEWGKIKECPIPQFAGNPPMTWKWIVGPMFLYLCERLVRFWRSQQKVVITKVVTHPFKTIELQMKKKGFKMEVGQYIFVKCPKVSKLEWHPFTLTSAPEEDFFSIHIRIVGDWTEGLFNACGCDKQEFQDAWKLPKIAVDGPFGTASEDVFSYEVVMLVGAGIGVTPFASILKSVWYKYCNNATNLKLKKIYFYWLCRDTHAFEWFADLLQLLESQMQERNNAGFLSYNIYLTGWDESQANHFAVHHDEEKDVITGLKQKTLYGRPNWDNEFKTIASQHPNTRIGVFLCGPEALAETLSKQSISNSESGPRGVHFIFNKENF

[9] = target: NADPH oxidase 4 (Homo sapiens) (UniProt Q9NPH5); experiment: compounds shifting NOX4 Amplex Red fluorescence – cell-based, HEK293-NOX4, tetracycline-induced, NOX inhibitor project, primary screen (AID 1160); settings: HEK293-NOX4, Amplex Red H2O2 fluorescence, 45 min; higher = more signal, called active from +8 up or from −8 down
NADPH oxidase 4 (Homo sapiens), sequence (Q9NPH5 whole entry, looked up): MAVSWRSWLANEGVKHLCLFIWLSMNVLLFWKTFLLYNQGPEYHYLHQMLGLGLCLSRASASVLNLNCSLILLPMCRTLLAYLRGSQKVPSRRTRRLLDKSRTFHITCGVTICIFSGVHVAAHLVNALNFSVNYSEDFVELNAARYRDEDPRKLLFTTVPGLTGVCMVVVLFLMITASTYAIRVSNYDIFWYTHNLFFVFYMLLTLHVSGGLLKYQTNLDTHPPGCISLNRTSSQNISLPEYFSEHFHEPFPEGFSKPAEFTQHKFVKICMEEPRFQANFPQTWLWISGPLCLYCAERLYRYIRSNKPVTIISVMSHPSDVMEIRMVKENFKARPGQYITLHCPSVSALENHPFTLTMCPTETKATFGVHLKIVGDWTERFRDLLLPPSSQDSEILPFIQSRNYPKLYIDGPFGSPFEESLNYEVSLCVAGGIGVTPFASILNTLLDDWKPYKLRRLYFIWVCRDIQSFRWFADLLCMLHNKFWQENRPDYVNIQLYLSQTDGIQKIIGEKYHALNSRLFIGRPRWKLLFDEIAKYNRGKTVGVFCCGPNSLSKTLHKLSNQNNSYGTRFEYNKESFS

[10] = target: NADPH oxidase 5 (Homo sapiens) (UniProt Q96PH1); experiment: compounds shifting NOX5 Amplex Red fluorescence – cell-based, HEK293-NOX5, NOX inhibitor project, primary screen (AID 1161); settings: HEK293-NOX5, ionomycin, 45 min, higher = more signal
NADPH oxidase 5 (Homo sapiens), sequence (Q96PH1 whole entry, looked up): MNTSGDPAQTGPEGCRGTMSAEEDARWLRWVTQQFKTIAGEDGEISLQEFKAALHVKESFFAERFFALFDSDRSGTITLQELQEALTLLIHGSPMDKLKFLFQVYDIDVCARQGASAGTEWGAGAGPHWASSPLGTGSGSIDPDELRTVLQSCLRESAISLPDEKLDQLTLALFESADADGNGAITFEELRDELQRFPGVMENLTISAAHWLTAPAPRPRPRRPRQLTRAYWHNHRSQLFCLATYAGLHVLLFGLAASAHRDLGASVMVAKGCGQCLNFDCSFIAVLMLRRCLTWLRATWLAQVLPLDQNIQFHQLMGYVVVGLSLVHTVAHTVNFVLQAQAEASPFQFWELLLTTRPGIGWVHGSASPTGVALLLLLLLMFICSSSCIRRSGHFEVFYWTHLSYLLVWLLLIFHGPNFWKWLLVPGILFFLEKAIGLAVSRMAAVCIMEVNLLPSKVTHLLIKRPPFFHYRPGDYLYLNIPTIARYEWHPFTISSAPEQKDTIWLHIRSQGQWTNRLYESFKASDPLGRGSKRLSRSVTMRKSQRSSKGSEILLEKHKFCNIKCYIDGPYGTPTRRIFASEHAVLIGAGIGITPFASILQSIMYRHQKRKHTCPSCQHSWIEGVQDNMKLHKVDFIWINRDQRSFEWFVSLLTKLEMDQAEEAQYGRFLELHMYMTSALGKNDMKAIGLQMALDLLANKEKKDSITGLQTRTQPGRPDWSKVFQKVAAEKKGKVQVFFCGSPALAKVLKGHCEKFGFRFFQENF

SMILES	z-score [1]	composite z-score [2]	z-score [3]	z-score [4]	z-score [5]	z-score [6]	z-score [7]	z-score [8]	z-score [9]	z-score [10]
C=CCC(OC(C)=O)[C@@H]1[C@@H](N(Cc2cccc3ccccc23)C(=O)c2ccc(C)cc2)c2cc(OCCCO)ccc2N1C(=O)Cc1ccc2ccccc2c1 (stereo not given in full)	2.62 (inactive)	0.167	0.483 (inactive)	-0.407 (inactive)	-0.419 (inactive)	-1.2 (inactive)	2.14	-2.56 (inactive)	1.08 (inactive)	2.41
CCCNC(=O)[C@@]1(Sc2ccc(C)cc2)CC(=O)N(Cc2cc(C(F)(F)F)cc(C(F)(F)F)c2)[C@@H]1c1ccc(CO)cc1	1.63 (inactive)	-0.193	2.74 (inactive)	0.285 (inactive)	0.25 (inactive)	-1.15 (inactive)	2.9	0.584 (inactive)	-0.589 (inactive)	0.207
N#Cc1ccc(NN2C(C(O)c3ccc(B(O)O)cc3)C=CC3CN(c4ccccc4)C(=O)C32)cc1 (stereo not given)	1.18 (inactive)	0.521	24.4 (active)	10.6 (active)	3.76 (inactive)	2.54 (inactive)	-0.882	-2.63 (inactive)	-6.25 (inactive)	-4.31
Cc1cccc([C@H]2C[C@H]3C(Br)=C[C@@]2(CO)C(=O)[C@]32CO2)c1	-0.269 (inactive)	0.0509	-0.131 (inactive)	0.27 (inactive)	-0.759 (inactive)	-0.063 (inactive)	-0.71	0.26 (inactive)	0.711 (inactive)	-0.0286
CCCCN1CC=CC23O[C@@H]4/C=C\CCCOC(=O)C4[C@H]2C(=O)N(CCCCCCO)[C@@H]3C1=O (stereo not given in full)	2.36 (inactive)	0.0927	1.81 (inactive)	-0.88 (inactive)	-0.75 (inactive)	-0.945 (inactive)	3.08	0.873 (inactive)	0.0146 (inactive)	1.84
CC(C)(C)OC(=O)CC[C@]1(C(=O)N2CCOCC2)COC(c2ccc(OCCCO)cc2)=N1	1.54 (inactive)	0.0429	20.8 (active)	4.54 (inactive)	0.384 (inactive)	1.18 (inactive)	0.359	-1.16 (inactive)	0.324 (inactive)	-1.06
CCc1cccc(NC(=O)O[C@H]2[C@H](OC(=O)Nc3ccccc3-c3ccccc3)[C@H](OC(=O)Nc3ccccc3-c3ccccc3)[C@@H](OC)O[C@@H]2CO)c1	-1.98 (inactive)	0.0442	3.88 (inactive)	1.84 (inactive)	0.17 (inactive)	1.77 (inactive)	0.371	-3.06 (inactive)	-0.477 (inactive)	-1.01
C=CC[C@H](O)c1ccc(O)c2ccccc12	0.675 (inactive)	-0.0163	1.28 (inactive)	0.439 (inactive)	0.168 (inactive)	0.45 (inactive)	-0.323	-5.36 (inactive)	-1.98 (inactive)	1.42
COCCOC(=O)N1C(=O)[C@@]2(c3cc(C#CCC(C(=O)OC)C(=O)OC)ccc31)[C@H](C(N)=O)[C@H]1C(=O)O[C@H](c3ccccc3)[C@H](c3ccccc3)N1[C@@H]2c1ccccc1OCCO	1.08 (inactive)	-0.189	8.08 (active)	2.37 (inactive)	2.67 (inactive)	1.05 (inactive)	4.47	1.02 (inactive)	0.826 (inactive)	-1.13
CC(C)(C)OC(=O)CC[C@]1(C(N)=O)N=C(c2ccc(OCCCO)cc2)O[C@H]1c1ccccc1N=[N+]=[N-]	0.831 (inactive)	0.267	30.5 (active)	32.4 (active)	0.697 (inactive)	2.48 (inactive)	-0.3	-0.285 (inactive)	0.324 (inactive)	-1.19
C=C1C(=O)C=C2CN(C(=O)c3ccccc3)[C@@](Cc3ccc(F)cc3)(C(=O)OC)[C@@H]12	-2.05 (inactive)	0.676	-0.0775 (inactive)	-1.39 (inactive)	-1.69 (inactive)	-1.83 (inactive)	-1.06	-3.94 (inactive)	-4.76 (inactive)	-3.73
C=CCNC(=O)[C@H]1[C@@H]2C(=O)O[C@@H](c3ccccc3)[C@@H](c3ccccc3)N2[C@@H](c2ccc(OCCO)cc2)[C@]12C(=O)Nc1ccc(C#Cc3ccc(OC)cc3)cc12	-0.0405 (inactive)	-0.248	3.42 (inactive)	2.19 (inactive)	0.866 (inactive)	1.4 (inactive)	-0.0157	0.87 (inactive)	0.34 (inactive)	1.43
CCCCC=C[C@@H](NC(=O)C(C)(C)C)c1ccccc1	-2.16 (inactive)	0.181	2.28 (inactive)	1.43 (inactive)	-1.46 (inactive)	1.45 (inactive)	-0.553	-0.312 (inactive)	-2.16 (inactive)	1.63
COC(=O)[C@@]1(Cc2ccc(F)cc2)[C@H]2c3cc(C(=O)N4CCCC4)n(Cc4ccc(OC(F)(F)F)cc4)c3C[C@H]2CN1C(=O)c1ccccc1	-2.47 (inactive)	-0.0141	0.498 (inactive)	0.851 (inactive)	-0.194 (inactive)	0.642 (inactive)	0.0769	0.372 (inactive)	0.32 (inactive)	-0.51
C=C(COC)C(=O)CC[C@H](OC(C)=O)c1ccccc1OCCO	0.618 (inactive)	-0.176	1.91 (inactive)	-0.291 (inactive)	0.537 (inactive)	-1.49 (inactive)	1.2	-1.57 (inactive)	0.456 (inactive)	-1.41
CC(C)Cc1ccc(CN2CC[C@@H](NC(=O)c3ccccc3)C2)cc1	-0.55 (inactive)	-0.147	1.57 (inactive)	1.11 (inactive)	1.23 (inactive)	0.33 (inactive)	0.0681	-0.29 (inactive)	-0.413 (inactive)	-2.41
CC(C)C(=C=CC[C@H](O)c1cccc(OCCO)c1)C[C@H](O)c1ccccn1	1.21 (inactive)	0.21	7.72 (inactive)	0.631 (inactive)	1.96 (inactive)	0.626 (inactive)	0.468	-1.57 (inactive)	0.362 (inactive)	-1.13
[N-]=[N+]=NCc1ccccc1C[C@]1(C(=O)N2CCCCC2)COC(c2ccc(OCCCO)cc2)=N1	2.89 (inactive)	-0.543	29.2 (active)	19.5 (active)	4.13 (inactive)	2.11 (inactive)	-0.305	-1.66 (inactive)	0.0299 (inactive)	-1.38
CCCCCN1CC=CC23O[C@@H]4/C=C\CCCOC(=O)C4[C@H]2C(=O)N(CCO)[C@@H]3C1=O (stereo not given in full)	3.1 (inactive)	-0.103	0.592 (inactive)	0.177 (inactive)	-0.608 (inactive)	-0.776 (inactive)	1.48	0.88 (inactive)	0.261 (inactive)	2.19
O=C(N1CCOCC1)[C@]1(CCS(=O)(=O)c2ccccc2)N=C(c2ccc(OCCCO)cc2)O[C@@H]1c1ccccc1	0.427 (inactive)	0.441	27.2 (active)	20 (active)	3.43 (inactive)	2.61 (inactive)	0.0315	0.348 (inactive)	1.72 (inactive)	1.16
COCCOC(=O)N1C(=O)[C@@]2(c3cc(C#CCNC(N)=O)ccc31)[C@H](c1ccc(O)cc1)N1[C@H](c3ccccc3)[C@H](c3ccccc3)OC(=O)[C@H]1[C@@H]2C(=O)N1CCc2cc(OC)c(OC)cc2C1	-0.872 (inactive)	0.208	1.67 (inactive)	0.13 (inactive)	0.018 (inactive)	0.148 (inactive)	-0.0879	1.15 (inactive)	-0.909 (inactive)	0.891
COc1ccc([Si](C)(C)[C@H]2[C@H](CC(=O)N3CCC[C@H]3CO)O[C@@]3(C(=O)N(C)c4c(Br)cc(C)cc43)[C@@H]2C)cc1	-0.437 (inactive)	1	2.11 (inactive)	0.179 (inactive)	-0.192 (inactive)	0.62 (inactive)	0.488	0.951 (inactive)	0.657 (inactive)	3.04
COC(=O)[C@]1(Cc2ccccc2CN=[N+]=[N-])N=C(c2ccc(OCCCO)cc2)O[C@@H]1c1ccccc1N=[N+]=[N-]	0.204 (inactive)	0.167	31.1 (active)	28.4 (active)	0.444 (inactive)	7.23 (inactive)	-0.424	-0.938 (inactive)	0.298 (inactive)	1.44
[N-]=[N+]=Nc1ccccc1C[C@]1(C(N)=O)COC(c2ccc(OCCCO)cc2)=N1	-0.142 (inactive)	0.146	24.7 (active)	9.16 (active)	1.56 (inactive)	0.0294 (inactive)	1.84	-2.14 (inactive)	-1.48 (inactive)	-2.48
COc1cc2c(cc1O)C(C)N(Cc1sc3ccccc3c1Cl)CC2 (stereo not given)	0.268 (inactive)	-0.145	4.05 (inactive)	2.4 (inactive)	0.334 (inactive)	1.85 (inactive)	-0.43	-3.7 (inactive)	-2.3 (inactive)	-3.2
COc1ccc(C(O)C2C=CC3C(=O)N(C)C(=O)C3N2Nc2ccccc2)cc1 (stereo not given)	-0.485 (inactive)	0.211	0.929 (inactive)	0.865 (inactive)	0.213 (inactive)	0.973 (inactive)	-0.423	-1.26 (inactive)	-2.67 (inactive)	-1.96
COC(=O)[C@@]1(Cc2ccc(F)cc2)[C@H]2c3cc(C(=O)N(C)C)n(Cc4ccsc4Br)c3C[C@H]2CN1C(=O)c1ccccc1	-1.62 (inactive)	1.06	3.86 (inactive)	0.413 (inactive)	0.952 (inactive)	0.765 (inactive)	-0.155	-2.09 (inactive)	-5.46 (inactive)	-2.35
